An excerpt weighted towards active compounds, which were near 5.2% of everything screened.
PostGolgi yeast: growth inhibition of a yeast mutant, post-Golgi transport screen; post-Golgi transport phenotypic cell assay; inhibition, % at 10 µM; 0.9% of 98,000 active; AID 739;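 note: yeast cells grown in 1536-well plates; yeast grown about 18 h at 30C before absorbance read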
PostGolgi ctrl: yeast control strain growth, post-Golgi counter-screen. inhibition, % at 10 µM. efflux-deficient yeast background strain, growth absorbance A615, 16 h. 5% of 98,000 active
Calb biofilm kill: kills Candida albicans biofilms. inhibition, % at 6 µM. C. albicans biofilm + clotrimazole, Alamar Blue. 0.14% of 85,000 active. AID 834;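 active = inhibition above 20%; inactive = inhibition below 20%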;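 note: preformed 24 hr biofilms exposed to compound for 48 hr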
EphB4 antag: EphB4-ephrin-B2 interaction antagonism; EphB4 LBD / TNYL-RAW-Alexa532 peptide, fluorescence polarization; P54760; 0.15% of 97,000 active; inhibition, % at 7 µM;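 active = inhibition above the screen-wide mean inhibition plus 3 SD, cut at about 15% in these data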
Target sequence (P54760 whole entry, looked up, the tested form may be a part): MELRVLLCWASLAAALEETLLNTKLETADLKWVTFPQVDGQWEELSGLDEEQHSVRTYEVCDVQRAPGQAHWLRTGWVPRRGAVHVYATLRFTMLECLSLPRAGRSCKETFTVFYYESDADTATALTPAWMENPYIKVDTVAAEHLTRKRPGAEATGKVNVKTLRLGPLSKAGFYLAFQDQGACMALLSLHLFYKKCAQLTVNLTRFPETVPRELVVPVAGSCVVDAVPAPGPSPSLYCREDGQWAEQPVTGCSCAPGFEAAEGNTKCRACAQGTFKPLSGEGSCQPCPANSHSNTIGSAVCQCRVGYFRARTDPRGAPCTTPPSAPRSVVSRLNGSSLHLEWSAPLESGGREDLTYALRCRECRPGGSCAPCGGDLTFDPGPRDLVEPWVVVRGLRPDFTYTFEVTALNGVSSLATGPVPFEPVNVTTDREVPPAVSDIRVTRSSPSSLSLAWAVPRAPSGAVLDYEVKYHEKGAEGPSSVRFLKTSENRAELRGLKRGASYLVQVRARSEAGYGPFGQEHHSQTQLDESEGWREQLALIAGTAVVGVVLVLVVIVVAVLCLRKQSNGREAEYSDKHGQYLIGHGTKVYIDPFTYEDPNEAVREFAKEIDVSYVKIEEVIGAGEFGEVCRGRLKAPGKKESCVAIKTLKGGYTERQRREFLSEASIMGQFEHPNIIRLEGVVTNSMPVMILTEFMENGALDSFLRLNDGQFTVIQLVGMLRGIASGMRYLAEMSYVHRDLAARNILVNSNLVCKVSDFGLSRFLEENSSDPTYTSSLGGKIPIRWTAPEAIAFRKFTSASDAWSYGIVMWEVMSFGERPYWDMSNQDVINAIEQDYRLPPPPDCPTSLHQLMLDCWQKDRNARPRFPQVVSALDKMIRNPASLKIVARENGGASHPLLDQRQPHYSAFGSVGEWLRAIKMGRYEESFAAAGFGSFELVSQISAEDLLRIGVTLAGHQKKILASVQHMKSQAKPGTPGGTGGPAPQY
Large screens that a line does not name were inactive. Cut-off read from the data, not from the text of the source, unless noted: active = inhibition above about 30%; inactive = the rest.

CCn1c(CNC(=O)c2cccs2)nnc1SCC(=O)NCCc1ccccc1	PostGolgi ctrl 30.9
Cc1cc(C(=O)NCCCn2ccnc2)sc1-c1ccccc1	none
Fc1ccc2[nH]c3c(N4CCN(c5ccccc5)CC4)ncnc3c2c1	PostGolgi yeast 76.3, PostGolgi ctrl 79.5 (no result: EphB4 antag)
CCOC(=O)C1=C(c2cccc(Oc3ccccc3)c2)NC(=S)NC1C (stereo not drawn)	none (no result: Calb biofilm kill)
COC(=O)c1ccccc1NC(=O)CSCC(=O)Nc1ccccc1	none (no result: Calb biofilm kill)
c1ccc(-c2csc(N3CCN(c4ccccn4)CC3)n2)cc1	PostGolgi ctrl 41
Cc1ccccc1N(CC(=O)NC1CCCC1)C(=O)c1oc(C(C)(C)C)cc1C	none (no result: Calb biofilm kill)
Brc1cccc(-c2n[nH]c(-c3ccccc3)n2)c1	PostGolgi ctrl 43
O=C(CCSc1ccc(Cl)c(Cl)c1)NC12CC3CC(CC(C3)C1)C2	PostGolgi ctrl 39 (no result: Calb biofilm kill)
C/C(N)=C(/C#N)C(=O)CSc1nnc(Nc2cccc(C)c2)s1	none (no result: PostGolgi yeast, PostGolgi ctrl)
COc1ccccc1-c1cc(C(=O)N/N=C/c2cccs2)c2ccccc2n1	PostGolgi ctrl 32.6 (no result: Calb biofilm kill)
CC(=O)N(/N=C1\Sc2ccccc2C1=O)c1ccccc1	none (no result: Calb biofilm kill)
CCOC(=O)N/C(N)=N/c1nc2ccccc2s1	PostGolgi ctrl 33
CC12CC3(C)CC(C)(C1)CC(C(=O)NC1=NCCS1)(C2)C3	none (no result: PostGolgi yeast, PostGolgi ctrl)
O=C(CSc1cn(CCNC(=O)c2cccs2)c2ccccc12)NCC1CCCO1 (stereo not drawn)	Calb biofilm kill 33 (no result: EphB4 antag)
COc1ccc(CN2CC(C(=O)NCCc3ccc(C)cc3)CC2=O)cc1 (stereo not drawn)	none
CCn1c(SCc2cccc(C)c2)nnc1-c1ccc(C)cc1	none
O=C(Nc1ccc(CN2CCOCC2)cc1)c1cc2ccccc2o1	PostGolgi yeast 38
CS(=O)(=O)N(CC(=O)NC1CC2CCC1C2)c1cccc(C(F)(F)F)c1 (stereo not drawn)	PostGolgi ctrl 31
O=C(NC1CCCCC1)c1ccc(Cn2cc(Br)cn2)o1	none
CCCc1nc(SCC(=O)N2CCC(Cc3ccccc3)CC2)c2c(=O)n(C)c(=O)n(C)c2n1	PostGolgi ctrl 38
N#Cc1cc2c(nc1SCC(O)CS(=O)(=O)Cc1ccc(Cl)cc1)CCCC2 (stereo not drawn)	PostGolgi ctrl 36
Cc1ccc(SCCNC(=O)c2ccc(C)c([N+](=O)[O-])c2)cc1	none (no result: Calb biofilm kill)
O=C(NC1CCN(C(=O)N2c3ccccc3Sc3ccccc32)CC1)c1ccco1	none (no result: EphB4 antag)
COc1ccccc1C1c2c(oc3ccc(Cl)cc3c2=O)C(=O)N1c1cc(C)on1 (stereo not drawn)	none (no result: PostGolgi yeast, PostGolgi ctrl)
CON(C)c1nc(OCCNC(=O)OCc2ccc(Cl)cc2Cl)nc(N(C)C)n1	none (no result: Calb biofilm kill)
CCCCN(CCCC)CP(=O)(c1ccccc1)c1ccccc1	none
c1ccc(N2CCN(c3nc(NCc4ccco4)c4ccccc4n3)CC2)cc1	none (no result: Calb biofilm kill)
CN(C(=S)Nc1ccccc1F)C1(c2ccccc2Cl)CCCCC1=O (stereo not drawn)	none
Clc1ccc(Cn2ncc3c(N4CCCC4)ncnc32)cc1	none
O=C(COc1cccc2ccccc12)N1CCN(c2ccccc2)CC1	none
CC1CCCCN1C/C=C/c1ccccc1[N+](=O)[O-] (stereo not drawn)	none (no result: Calb biofilm kill)
CCOC(=O)C(NC(=O)c1ccc(F)cc1)(Nc1nnc(C)s1)C(F)(F)F (stereo not drawn)	PostGolgi ctrl 30 (no result: EphB4 antag)
Cn1c(SCc2ccccc2)nnc1-c1ccc2c(c1)OCO2	none
O=C(CSc1cn(CCNC(=O)c2cccs2)c2ccccc12)NC1CCCCC1	none
CCOC(=O)c1c(NC(=O)CSc2nnc(-c3cccnc3)n2Cc2ccco2)sc(C)c1C	none
Clc1ccc(CSc2ncccn2)cc1	none
COc1ccc(-n2c(=O)c3ccccc3n(CC(=O)NC3CCCC3)c2=O)cc1	PostGolgi ctrl 37.0
OC1(c2cccc(C(F)(F)F)c2)CCN(c2ncnc3c2[nH]c2ccc(F)cc23)CC1	PostGolgi ctrl 32.8
COc1ccc2c(c1)c(=O)oc1cc(OCC(=O)NC3CC3)ccc12	none
Cn1c(=O)c2c(SCC(=O)N3CCC(Cc4ccccc4)CC3)nc(C3CC3)nc2n(C)c1=O	none (no result: PostGolgi yeast, PostGolgi ctrl, EphB4 antag)
COc1ccccc1-c1c(C)c(C)nc(N)c1C#N	none
CC1CCCN(C(=O)C(Cc2ccccc2)n2cccc2)C1 (stereo not drawn)	none
CCOc1cccc(SCc2noc(C(=O)NCCOC)c2C(=O)O)c1	PostGolgi ctrl 33.4 (no result: Calb biofilm kill)
O=C(c1ccc(COc2ccccc2Cl)o1)N1CCN(c2ccccc2)CC1	PostGolgi ctrl 46.2
C=CCn1c(C#N)c(N)sc1=N	EphB4 antag 15.3
O=C1CN(C(=O)c2cccs2)c2ccccc2N1	PostGolgi ctrl 32.7
Cc1oc(-c2ccc(Cl)cc2)nc1CN1CCC(C(=O)N2CCN(Cc3ccccc3)CC2)CC1	PostGolgi ctrl 33.3
Cc1c(C)n(CC(O)CN2C(=O)c3ccccc3S2(=O)=O)c2ccccc12 (stereo not drawn)	PostGolgi ctrl 33.2
CCOC(=O)C(=Cc1ccc(F)cc1)C(=O)OCC	none (no result: Calb biofilm kill)
Cc1cccc(CSc2nc(N)c(C#N)c(-c3cccs3)c2C#N)c1	EphB4 antag 17.1 (no result: PostGolgi yeast, PostGolgi ctrl)
COC(=O)c1ccc(/C=N/OCC(=O)NC2CCCC(C)C2C)cc1 (stereo not drawn)	PostGolgi ctrl 40
Cc1ccc(-c2nnc(CSc3nc(C(C)C)nc4sc(C)c(C)c34)o2)cc1	none (no result: PostGolgi yeast, PostGolgi ctrl)
Cc1cccc(-c2c3c(=O)n(C)c(=O)n(C)c3c3nnc4ccccc4n23)c1	none (no result: PostGolgi yeast, PostGolgi ctrl, Calb biofilm kill)
Cc1ccc(S(=O)(=O)NC2=C(N3CCN(Cc4ccccc4)CC3)C(=O)c3ccccc3C2=O)cc1	PostGolgi ctrl 46
C=CCn1c(-c2cccnc2Cl)nc2cc(Cl)c(Cl)cc21	PostGolgi ctrl 36 (no result: Calb biofilm kill)
CC(=O)Nc1sc2c(c1C(c1ccc(F)cc1)N1CCOCC1)CCCC2 (stereo not drawn)	none (no result: Calb biofilm kill)
Cc1oc(-c2ccc(Cl)cc2)nc1CN1CCC(C(=O)N2CCc3ccccc3C2)CC1	none
CCN(Cc1cc2ccc(C)cc2[nH]c1=O)C(=O)c1ccncc1	PostGolgi ctrl 44.1
Cn1c(=O)c2c(nc(NCC3CCCO3)n2Cc2cccc(Br)c2)n(C)c1=O (stereo not drawn)	none
Cn1cccc1/C=N/n1c(-c2ccc(Cl)cc2Cl)n[nH]c1=S	PostGolgi ctrl 42.9 (no result: Calb biofilm kill)
Cc1ccc(CSc2nc3c(c(N(C)C)n2)CCCC3)cc1	PostGolgi ctrl 41 (no result: Calb biofilm kill)
O=C(OCn1nnc2ccccc2c1=O)c1cn(-c2ccccc2)nc1-c1cccnc1	PostGolgi yeast 34.2
CN(Cc1ccccc1)c1nc(N)c([N+](=O)[O-])c(Nc2cccc(F)c2)n1	none
Cc1ccc(S(=O)(=O)NC(C)C(c2cccs2)N2CCN(c3ccccc3)CC2)cc1 (stereo not drawn)	PostGolgi ctrl 47
c1coc(CNc2nc(N3CCCCC3)nc3ccccc23)c1	PostGolgi yeast 40.0 (no result: EphB4 antag)
CCOC(=O)c1oc2ccc(Br)cc2c1CSc1nnc(C)s1	none
CC1(C)CC(=O)C(C=NCCN2CCN(CCc3ccccc3)CC2)=C(O)C1	none
CC(=O)Nc1cc(C(C)(C)C)c(O)c(C(C)(C)C)c1	PostGolgi ctrl 33, Calb biofilm kill 68
COc1cccc(-c2csc(N3CCN(C(=O)C4CCCCC4)CC3)n2)c1	PostGolgi ctrl 38 (no result: EphB4 antag)
CCCCN(CCCC)C(=O)c1ccccc1NC(=O)CN1C(=O)c2ccccc2C1=O	none
CCc1ccc2c(c1)/C(=C/C(=O)c1cccs1)C(=O)N2	PostGolgi yeast 76.0, PostGolgi ctrl 87.2
COc1ccc(-c2nc3ccccc3n2Cc2ccc(C)cc2)cc1	PostGolgi yeast 31, PostGolgi ctrl 43
CN(CC(=O)Nc1nc2ccccc2s1)S(=O)(=O)c1ccc(Cl)cc1	PostGolgi ctrl 31.1

Bioassay records: PubChem BioAssay, several laboratories
